About 83,000 compounds went through this panel and 20% of them were active in at least one assay; those are over-represented in the sample as a whole.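 Assay: single dose, 48 h. Readout: percent growth (0 = no net growth; negative = cell death). Active: <10.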 A number with no mark means an inactive call. Calls of active or inactive are those of the source.
Assays:
Assay in all cases: NCI-60 one-dose screen, 48 h (100 = growth as untreated, 0 = no growth, -100 = all killed)
Settings in all cases: 10 µM unless noted
SR leukemia = tested on: SR leukemia
RPMI-8226 leukemia = tested on: RPMI-8226 leukemia
OVCAR-8 ovarian = tested on: OVCAR-8 ovarian
OVCAR-5 ovarian = tested on: OVCAR-5 ovarian
OVCAR-4 ovarian = tested on: OVCAR-4 ovarian
SK-OV-3 ovarian = tested on: SK-OV-3 ovarian
IGROV1 ovarian = tested on: IGROV1 ovarian
OVCAR-3 ovarian = tested on: OVCAR-3 ovarian
HS 578T breast = tested on: HS 578T breast
NCI/ADR-RES ovarian = tested on: NCI/ADR-RES ovarian

| SMILES | growth (SR leukemia) | growth (RPMI-8226 leukemia) | growth (OVCAR-8 ovarian) | growth (OVCAR-5 ovarian) | growth (OVCAR-4 ovarian) | growth (SK-OV-3 ovarian) | growth (IGROV1 ovarian) | growth (OVCAR-3 ovarian) | growth (HS 578T breast) | growth (NCI/ADR-RES ovarian) |
| --- | --- | --- | --- | --- | --- | --- | --- | --- | --- | --- |
| CC1=C(C)C(=O)C(NCCN2CCOCC2)=C(Br)C1=O | 55.9% | 58.6% | 16.3% | 4% (active) | -67.4% (active) | 87.5% | 31.4% | -26.9% (active) | 60.4% | 86.4% |
| NS(=O)(=O)c1ccc(N2N=C(c3ccc(NC(=O)Nc4ccccc4)cc3)CC2c2ccc(Br)cc2)cc1 (stereo not given) | 13% | 4.09% (active) | -32.7% (active) | -98.2% (active) | -85.2% (active) | -61.7% (active) | -86.7% (active) | -29.7% (active) | -24.5% (active) | -83.4% (active) |
| COc1cccc(/C=C/c2nc3ccccc3c(=O)n2CC(=O)Nc2ccccc2)c1 | 90% | 71.3% | 21.9% | 65.9% | -1.67% (active) | 54.2% | 61% | 74.6% | 3.02% (active) | 33% |
| CN1CCN(C(=O)Oc2cc3c(c4ccccc24)[C@H](CCl)CN3C(=O)c2cc3cc(OCCCN4CCC4)ccc3[nH]2)[C@@H]2CSSC[C@H]21 | 5.86% (active) | -23.6% (active) | -32.4% (active) | -18.1% (active) | 12.5% | -13.2% (active) | 2.74% (active) | 4.14% (active) | -12.2% (active) | -23.1% (active) |
| Nc1nnc(-c2cncc(Br)c2)c(-c2c[nH]c3ccc(Br)cc23)n1 | 54.3% | 38.4% | 60% | 83% | 42.9% | 98.7% | 52.3% | 69.9% | 55.3% | 23.9% |
| O=C(NNC(=O)c1ccc(OCc2nc3ccc(Cl)cc3[nH]2)cc1)Nc1ccc(Cl)c(Cl)c1 | 69.3% | 102% | 24% | 83.8% | 64.5% | 77.1% | 84.5% | 82.7% | 81.9% | 94.1% |
| N#Cc1ccc(C(=O)CSc2nc3c(c(Nc4ccc(S(N)(=O)=O)cc4)n2)CCC3)cc1 | 58.9% | 79.2% | 3.1% (active) | 70.8% | 43.9% | 67.2% | 15.8% | 97.1% | 26.1% | 53% |
| Cc1ccc2nc(COc3ccc(C(=O)NNC(=O)Nc4ccc(Cl)c(C(F)(F)F)c4)cc3)[nH]c2c1 | 16.8% | 59.5% | 10.7% | 66.9% | 74% | 70.9% | 52.2% | 28.9% | 39.7% | 95.8% |
| CS(=O)(=O)Nc1cccc(-n2cnc3cc(-c4ccc(O)cc4)ccc32)c1 | 32.1% | 27.2% | 30.8% | 56% | 67.1% | 35.6% | 57.7% | 30.7% | 40.8% | 29.8% |
| C#CCN(C)CCCOc1ccc(N(C)C(=O)c2cc(C(C)C)c(O)cc2O)cc1Cl | -13.5% (active) | 8.9% (active) | 9.81% (active) | 29.4% | 36.1% | 16.2% | 11.4% | 30.7% | 26.3% | -5.62% (active) |
| O=C(N/N=C/c1c[nH]c2ccccc12)Nc1ccc(F)c(Cl)c1 | 19.3% | 27.5% | 50.2% | 60.1% | 52.8% | 38.6% | 42.7% | 18.9% | 58.8% | 9.47% (active) |
| CN(C)C(=O)c1cc(-c2ccc3ncnc(N4CCc5cc(F)c(Cl)cc54)c3c2)cnc1N | -57% (active) | -34.6% (active) | -8.58% (active) | -15% (active) | -17.5% (active) | -32.8% (active) | -62.5% (active) | -58.1% (active) | -44.2% (active) | -12.5% (active) |
| COc1cc(CNC(=O)C[C@H](C)CCC=C(C)C)ccc1OCc1cn(-c2ccc(Br)cc2)nn1 | 63.8% | 69.3% | 47.5% | 105% | 49.5% | 64% | 89.9% | 105% | 73.8% | 52.1% |
| COc1cc(C2CC(c3cc(OC)c(OC)c(OC)c3)=Nc3c(N)nc(N)nc3N2)ccc1Oc1nc(Nc2ccc(F)cc2)nc(N(C)C)n1 (stereo not given) | -7.88% (active) | 33.9% | 59% | 105% | 49.2% | 107% | 70.8% | 74.2% | 48.2% | 66.4% |
| COC(=O)CSC1=C(C)C(=O)C(OC)=C(OC)C1=O | 57% | 65.6% | 92.2% | 110% | 94.2% | 100% | 106% | 91.8% | 79.2% | 96.6% |
| COc1ccc2c(c1)N=c1c-2cc2c(O)[nH]c(=S)n2c1=O | 21.7% | 62.6% | 53.2% | 53.5% | 86.9% | 53.3% | 50% | 33.8% | 21.5% | 26.7% |
| CCOc1ccccc1NC(=O)N/C(N)=N/c1nc2ccccc2s1 | 5.36% (active) | 0.173% (active) | -15.2% (active) | 16.9% | 33.9% | 9.18% (active) | 22.7% | -10.7% (active) | 60.8% | -14.1% (active) |
| Cc1cccc(-c2ccccc2Oc2ccc3nnc(Cl)n3n2)c1 | 86.9% | 107% | 104% | 104% | 104% | 124% | 103% | 112% | 102% | 102% |
| Cc1cnc2ccc(Oc3ccccc3-c3ccccc3)nn12 | 89.3% | 106% | 103% | 111% | 112% | 178% | 105% | 120% | 120% | 104% |
| Cc1ccc(NC(=O)N/N=C/c2c[nH]c3ccccc23)c(C)c1 | 12.3% | 9.67% (active) | -23.7% (active) | 15.5% | 47.3% | 21.8% | 22.3% | -33.2% (active) | 20.4% | 3.88% (active) |
| COc1cc2cc(C(=O)N3C[C@@H](CCl)c4c3cc(OC(=O)N(CCC(=O)N3CCN(C)CC3)C3CCCCC3)c3ccccc43)[nH]c2c(OC)c1OC | -38.8% (active) | -30.3% (active) | -48.3% (active) | -59.1% (active) | -83.5% (active) | -57.7% (active) | -59.2% (active) | -65.3% (active) | -34% (active) | -62.1% (active) |
| N/C(=N\c1nc2ccccc2s1)NC(=O)Nc1ccccc1[N+](=O)[O-] | 13.6% | 2.19% (active) | -18.8% (active) | 10.9% | 34.9% | 2.97% (active) | 20.2% | -7.53% (active) | 41.5% | -11.3% (active) |
| CN1CCN(c2ccc3c4c(cccc24)C(=O)N(c2cccc(-c4nn(-c5ccccc5)cc4-c4nc5ccccc5s4)c2)C3=O)CC1 | -25% (active) | 43.1% | 94.6% | 122% | 103% | 135% | 93.8% | 118% | 91.7% | 95.2% |
| O=C(N=Nc1c(O)[nH]c2ccc(Br)cc12)c1ccc2nc(-c3ccc(Cl)cc3)[nH]c2c1 | 15.1% | 58.6% | -25.9% (active) | 10.6% | -28% (active) | 24.3% | -49.4% (active) | -4.77% (active) | -1.71% (active) | 92.4% |
| COc1cc(CNC(=O)C[C@H](C)CCC=C(C)C)ccc1OCc1cn(-c2ccccc2F)nn1 | 73.4% | 81.8% | 66.5% | 94.9% | 71.4% | 43.6% | 81.9% | 105% | 39.5% | 54.8% |
| Cc1nn(-c2ccccc2)c2nc(C)n(C(=O)N/N=C/c3cccc([N+](=O)[O-])c3)c(=O)c12 | 98.6% | 94% | 94.5% | 84.7% | 53.2% | 106% | 91.9% | 99.8% | 91.2% | 93.3% |
| CCOC(=O)c1ccc(NC(=S)NC(=O)c2ccc(NC(=O)C(C)C)cc2OC)cc1 | 0.956% (active) | 0.989% (active) | 35.1% | 90.1% | 27.2% | 100% | 64.5% | 57.4% | 86.7% | 23% |
